Records with an inconclusive call do not appear. Entries that show only a call come without a potency. The source made the active and inactive calls. Calls come from the whole dose curve; as a rule, active = well fitted activation curve with a large enough effect in the repeat runs; inconclusive = weak or mixed curves; inactive = no such curve, though single readings can be large or run the other way.
Biological target: Aryl hydrocarbon receptor (Homo sapiens) (UniProt P35869)
Assay: qHTS assay to identify small molecule that activate the aryl hydrocarbon receptor (AhR) signaling pathway (AID 743085); note: nearly all actives have a fitted effect of over 15% in size;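 for activation: HG2L7.5c1 human HepG2 liver cells with stably integrated DRE-driven firefly reporter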
Settings: HepG2 AhR-luc (HG2L7.5c1), luciferase, 24 h; series mostly up to 70.3 µM
Description: U.S. Tox21 Program National Center for Advancing Translational Sciences [NCATS] NIH Chemical Genomics Center [NCGC] U.S. Environmental Protection Agency [EPA] National Institutes of Environmental Health Sciences [NIEHS] National Toxicology Program [NTP] U.S. Food and Drug Administration [FDA] Tox21 Assay overview: The Aryl hydrocarbon Receptor (AhR), a member of the family of basic helix-loop-helix transcription factors, is crucial to adaptive responses to environmental changes. AhR mediates cellular responses to environmental pollutants such as aromatic hydrocarbons through induction of phase I and II enzymes but also interacts with other nuclear receptor signaling pathways. A cell based HepG2-AhR-luc assay (HG2L7.5c1 cell line, developed by Dr. Michael S. Denison, University of California at Davis, was used to assess the activation of AhR. HepG2 (human hepatocellular carcinoma) cells were stably transfected with an Ah receptor-responsive firefly luciferase reporter gene plasmid containing 20 dioxin responsive elements and luciferase reporter gene. Increased luciferase activity can be used to identify the compounds that induce AhR activation.
Tox21 Assay Protocol Summary: 4000 cells in 5 uL/well were dispensed into white wall/solid bottom 1536-well plates using a Multidrop Combi (Thermo Fisher Scientific Inc., Waltham, MA) dispenser. After the assay plates were incubated at 37C for 5 h, 23 nL of compound or DMSO vehicle was transferred to the assay plates by a pintool station (Kalypsys, San Diego, CA). The plates were incubated at 37C for 24 hr. After 1 ul/well of CellTiter-Fluor reagent (Promega, Madison, WI) was added into the assay plates using a Flying Reagent Dispenser (FRD) (Aurora Discovery, CA), the assay plates were incubated at 37C for 30 min. The fluorescence intensity in the plates was measured using a ViewLux plate reader (PerkinElmer, Shelton, CT), followed by the addition of 4 uL of ONE-Glo Luciferase Assay reagent (Promega) using an FRD (Aurora Discovery). After the assay plates were incubated at room temperature for 30 min, luminescence intensity was measured using a ViewLux plate reader (Perkin Elmer).
Potency is the fitted concentration of half-maximal effect.

Sequence of Aryl hydrocarbon receptor (Homo sapiens) (P35869 whole entry, looked up): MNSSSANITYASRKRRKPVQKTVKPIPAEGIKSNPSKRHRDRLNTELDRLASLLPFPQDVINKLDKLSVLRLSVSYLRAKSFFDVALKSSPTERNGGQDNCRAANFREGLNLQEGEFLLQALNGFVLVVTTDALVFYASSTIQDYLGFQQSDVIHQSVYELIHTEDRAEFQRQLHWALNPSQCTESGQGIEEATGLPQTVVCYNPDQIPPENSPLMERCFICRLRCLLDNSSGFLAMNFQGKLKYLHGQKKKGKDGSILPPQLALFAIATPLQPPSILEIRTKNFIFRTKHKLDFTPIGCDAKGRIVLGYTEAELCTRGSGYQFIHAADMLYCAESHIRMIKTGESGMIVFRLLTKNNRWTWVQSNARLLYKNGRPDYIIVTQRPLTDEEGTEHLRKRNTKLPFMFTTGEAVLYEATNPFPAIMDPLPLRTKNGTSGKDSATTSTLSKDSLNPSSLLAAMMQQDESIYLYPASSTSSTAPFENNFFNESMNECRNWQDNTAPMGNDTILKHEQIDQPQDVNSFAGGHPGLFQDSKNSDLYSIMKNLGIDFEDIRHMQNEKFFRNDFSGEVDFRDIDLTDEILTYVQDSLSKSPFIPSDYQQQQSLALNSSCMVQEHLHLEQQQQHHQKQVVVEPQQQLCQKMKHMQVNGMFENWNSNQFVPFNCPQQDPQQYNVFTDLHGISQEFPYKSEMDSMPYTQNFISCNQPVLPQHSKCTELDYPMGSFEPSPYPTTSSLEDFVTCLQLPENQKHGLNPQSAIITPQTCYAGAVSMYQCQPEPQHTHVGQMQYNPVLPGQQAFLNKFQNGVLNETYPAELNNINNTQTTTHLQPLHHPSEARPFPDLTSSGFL

| SMILES | Potency |
| --- | --- |
| BrCC(Br)C1CCC(Br)C(Br)C1 (stereo not given) | inactive |
| c1ccoc1 | inactive |
| COc1nn(C(=O)NS(=O)(=O)c2ccccc2OC(F)(F)F)c(=O)n1C | inactive |
| CCOP(=O)(OCC)O/C(=C/Cl)c1ccc(Cl)cc1Cl | inactive |
| O=C(CCl)c1ccc(Cl)cc1Cl | inactive |
| CN1[C@@H]2CC[C@H]1CC(OC(=O)c1cc(Cl)cc(Cl)c1)C2 (stereo not given in full) | inactive |
| C=CCCl | inactive |
| CCCCC(O)(Cn1cncn1)c1ccc(Cl)cc1Cl (stereo not given) | inactive |
| ClP(Cl)(Cl)(Cl)Cl | inactive |
| CCOP(O)OCC | inactive |
| CC(=O)CCC(C)=O | inactive |
| O=C1C(Cl)C(CCl)CN1c1cccc(C(F)(F)F)c1 (stereo not given) | 48.6 µM (active) |
| CCOC(=O)COc1cc(-c2nn(C)c(OC(F)F)c2Cl)c(F)cc1Cl | 19.3 µM (active) |
| C=CC(=O)OCC(C)O (stereo not given) | inactive |
| COP(=S)(Oc1cc(Cl)c(Br)cc1Cl)c1ccccc1 (stereo not given) | 27.3 µM (active) |
| Clc1cc(Cl)c(Cl)c(Cl)c1 | inactive |
| CC(C)(OO)c1ccccc1 | inactive |
| CC(=O)NC1CCSC1=O (stereo not given) | inactive |
| COC(=O)C(C)N(C(=O)Cc1ccccc1)c1c(C)cccc1C (stereo not given) | inactive |
| O=C(O)c1ccccc1C(=O)Nc1cccc2ccccc12 | 13.7 µM (active) |

| SMILES | Potency |
| --- | --- |
| O=C1c2ccccc2C(=O)C1C(=O)C(c1ccccc1)c1ccccc1 | 29.8 µM (active) |
| COC(N)=O | inactive |
| ClCC(Br)CBr (stereo not given) | inactive |
| O=[N+]([O-])c1cc(C(F)(F)F)cc([N+](=O)[O-])c1Cl | inactive |
| CCCN(CC1CC1)c1c([N+](=O)[O-])cc(C(F)(F)F)cc1[N+](=O)[O-] | inactive |
| O=C(NC(=O)c1c(F)cccc1F)Nc1ccc(OC(F)(F)C(F)OC(F)(F)F)c(Cl)c1 (stereo not given) | inactive |
| O=S1(=O)OC(c2cc(Br)c(O)c(Br)c2)(c2cc(Br)c(O)c(Br)c2)c2ccccc21 | inactive |
| Clc1cccc2ccccc12 | inactive |
| C=COC(C)=O | inactive |
| CCCCC(CC)COP(=O)(Oc1ccccc1)Oc1ccccc1 (stereo not given) | inactive |
| CCOP(=O)(OCC)SCCSCC | inactive |
| CCC(COC(=O)c1cc(OC)c(OC)c(OC)c1)(c1ccccc1)N(C)C (stereo not given) | inactive |
| CC1(C)[C@H](C=C(Cl)Cl)[C@@H]1C(=O)O[C@@H](C#N)c1cccc(Oc2ccccc2)c1 | inactive |
| O=C(O)CC(Cl)C(=O)O (stereo not given) | inactive |
| O=C(Nc1ccccc1)Nc1cnns1 | 15.3 µM (active) |
| O=C1NCN(c2ccccc2)C12CCN(CCCOc1ccc(F)cc1)CC2 | inactive |
| COC(=O)C(Cl)C(=O)OC | inactive |
| COc1c(C(C)(C)C)cc([N+](=O)[O-])c(C)c1[N+](=O)[O-] | inactive |
| COC(C)(C)CCC[C@H](C)C/C=C/C(C)=C/C(=O)OC(C)C | inactive |
| CN1C(=O)C(O)N=C(c2ccccc2)c2cc(Cl)ccc21 (stereo not given) | inactive |
